Pf growth 48h: Primary qHTS for delayed death inhibitors of the malarial parasite plastid, 48 hour incubation; 310,000 compounds, 5.9% hits; AID 504832, 2011; Potency, µM (highest dose often 28.7 µM), for inactives: at the top dose activity change, negative = inhibition, usual class: inhibitors; P. falciparum luciferase growth in erythrocytes, 48 h; also: potency is read from the fitted curve at half-maximal effect; % is scaled to controls: 0 for no effect and ±100 for the full control effect
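In quantitative HTS format, infected erythrocytes bearing luciferase-reporter parasites were treated for a single generation at 37 C. Luminescence after adding detection reagent served as the growth measure.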
Shiga toxin inh: A qHTS for Small Molecule Inhibitors of Shiga Toxin. Vero cells, Shiga toxin protein synthesis inhibition reporter. inhibition, % at 38.7 µM. 290,000 compounds, 9.2% hits. AID 2315, 2010; in the data active = inhibition mostly above about 28%, no sharp cut-off; inactive = mostly below about 43%; also: 0% is about no effect
Marburg entry inh: qHTS for inhibitors of binding or entry into cells for Marburg Virus | 300,000 compounds, 1.8% hits | Marburg virus pseudotyped entry inhibition, cell reporter | AID 540276, 2011 | Potency, µM (highest dose often 37.8 µM), inactives show at the top dose activity change, negative = inhibition, most hits filed as inhibitors; calls by dose curve; tested in HEK293 cells; also: potency is read from the fitted curve at half-maximal effect; % is scaled to controls: 0 for no effect and ±100 for the full control effect
Lassa entry inh: qHTS for Inhibitors of binding or entry into cells for Lassa Virus. Lassa virus pseudotype entry inhibition, cell reporter. Potency, µM (doses to about 37.9 µM), inactives show at the top dose activity change, negative = inhibition, most hits filed as inhibitors. 300,000 compounds, 1.2% hits; calls by dose curve; tested in HEK293 cells; also: potency is read from the fitted curve at half-maximal effect; % is scaled to controls: 0 for no effect and ±100 for the full control effect; nearly all actives have a fitted effect of over 50% in size
Pf growth 96h: Primary qHTS for delayed death inhibitors of the malarial parasite plastid, 96 hour incubation | P. falciparum luciferase reporter growth, 96 h | Potency, µM (highest dose often 28.7 µM), without a hit: at the highest dose activity change, negative = inhibition, most hits filed as inhibitors | 320,000 compounds, 6.9% hits; also: potency is read from the fitted curve at half-maximal effect; % is scaled to controls: 0 for no effect and ±100 for the full control effect
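Delayed-death screen, second-generation endpoint: infected erythrocytes, 2% hematocrit, 0.05% parasitemia final; 96 hours at 37 C, 5% CO2; luciferase detection reagent; luminescence decrease equals reduced growth.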
CHX counter: Cycloheximide Counterscreen for Small Molecule Inhibitors of Shiga Toxin. cell reporter, cycloheximide protein synthesis inhibition counterscreen. 300,000 compounds, 12% hits. max response, %; in the data active = max response mostly above about 13%, no sharp cut-off; inactive = mostly below about 14%; also: read at 38.3 µM for the half of the compounds with a filed dose; 0% is about no effect
* = called active by the depositor; [ ] = dose if it differs, or a comment. Sampled rows, rich in hits. Any-hit rate of the full collection: about 19%. Unless noted, calls follow the shape of the dose curve; as a rule, active = well fitted inhibition curve with a large enough effect; inconclusive = small, poorly fitted or top-dose-only effect, or another doubt; inactive = no such curve, though single readings can be large or run the other way.

What do the screens show for `Cc1cccc(-c2c(O)cc(=O)[nH]c2Cl)c1`?
Pf growth 48h: -19.9%; Shiga toxin inh: 26.6; Marburg entry inh: 3.6%[46.1 µM]; Lassa entry inh: inconclusive; Pf growth 96h: -5.0%; CHX counter: -0.3

What do the screens show for `Cc1cc(C)n(C(=O)/C(C#N)=N/Nc2cc(Cl)cc(Cl)c2)n1`?
Pf growth 48h: 11.7µM*; Shiga toxin inh: 20.4; Pf growth 96h: inconclusive; CHX counter: -7.3

How did Fc1ccc(CSc2nc3ccccc3[nH]2)cc1 do in these assays?
Pf growth 48h: 120.2%; Shiga toxin inh: 131.7*; Marburg entry inh: -34.0%; Lassa entry inh: 0.1%; CHX counter: 49.1*

Results for O=c1oc(Cc2ccccc2)nc2ccccc12 ?
Pf growth 48h: 44.3%; Shiga toxin inh: 14.5; Marburg entry inh: 7.0%; Pf growth 96h: 28.8%; CHX counter: 13.7*

What do the screens show for `CCCN1CCC(=O)N([C@H](CSc2ccccc2)c2ccccc2)CC1`?
Pf growth 48h: inconclusive; Shiga toxin inh: 19.1; Pf growth 96h: inconclusive; CHX counter: 24.1*

Results for Cc1cc(N/C=C/C(=O)c2ccccc2)ccc1Br ?
Pf growth 48h: 224.5%; Shiga toxin inh: 56.1*; Pf growth 96h: inconclusive; CHX counter: 36.5*

How did O=S(=O)(NCc1nc(-c2ccccc2)no1)c1ccc(F)cc1 do in these assays?
Pf growth 48h: 10.7%; Shiga toxin inh: 12.9; Marburg entry inh: 2.8%[46.1 µM]; Lassa entry inh: 20.0%[46.1 µM]; Pf growth 96h: -27.7%; CHX counter: -0.9

How did O=C(NCC(F)(F)F)c1ccc(S(=O)(=O)N2CCN(C(=O)C3CCCO3)CC2)cc1 (stereo unspecified) do in these assays?
Pf growth 48h: 1.9%; Pf growth 96h: inconclusive

Results for COc1ccc(CC(N)C(=O)NC2C(CO)OC(n3cnc4c(N(C)C)ncnc43)C2O)cc1 (stereo unspecified) ?
Pf growth 48h: 0.379µM*; Pf growth 96h: 0.338µM*

What do the screens show for `COc1ccc(CCn2c(C)cc(C(=O)CSc3nnc(N)s3)c2C)cc1`?
Pf growth 48h: inconclusive; Shiga toxin inh: 1.4; Marburg entry inh: inconclusive; Lassa entry inh: inconclusive; Pf growth 96h: 9.28µM*; CHX counter: 8.3

Results for CCOC(=O)C1CCN(c2nc(-c3ccccc3)nc3c2oc2ccccc23)CC1 ?
Pf growth 48h: inconclusive; Shiga toxin inh: -20.2; Marburg entry inh: -6.4%; Lassa entry inh: -6.9%; CHX counter: -2.3

Results for COCOc1ccc(Br)cc1C(=O)/C=C\c1ccc2c(c1)OCO2 ?
Marburg entry inh: 5.6%[14.2 µM]

Results for Oc1[nH]c2c(Cl)cc(Cl)cc2c1N=NC(=S)NCC1CCCO1 (stereo unspecified) ?
Pf growth 48h: 1.85µM*; Shiga toxin inh: -15.7; Marburg entry inh: inconclusive; Lassa entry inh: inconclusive; Pf growth 96h: 6.57µM*; CHX counter: -3.3

How did CN(CC(=O)NCCc1ccccc1)S(=O)(=O)c1ccc(Br)cc1 do in these assays?
Pf growth 48h: -6.3%; Shiga toxin inh: -21.9; Marburg entry inh: -0.1%; Lassa entry inh: 2.8%; Pf growth 96h: inconclusive; CHX counter: 8.2

Results for Cc1cc2nc(SCCN3CCCC3)[nH]c2cc1C ?
Shiga toxin inh: 13.7; Marburg entry inh: -1.5%; Lassa entry inh: 0.2%; Pf growth 96h: -3.1%; CHX counter: 12.5*

How did O=C(CCSc1ccccc1)NC1CCCC1 do in these assays?
Pf growth 48h: 171.6%; Shiga toxin inh: 42.0; Marburg entry inh: -6.3%; Lassa entry inh: 0.1%; Pf growth 96h: 49.5%; CHX counter: 28.1*

How did Cc1occc1-c1nnc(SCC(=O)N2CCN(c3ccc(F)cc3)CC2)n1C do in these assays?
Pf growth 48h: -9.9%; Shiga toxin inh: -17.2; Marburg entry inh: inconclusive; Lassa entry inh: -6.0%; Pf growth 96h: inconclusive; CHX counter: -2.9

Results for O=C1OCCN1CC(=O)N1CCc2c([nH]c3ccccc23)C1c1ccccn1 (stereo unspecified) ?
Pf growth 48h: -9.6%; Shiga toxin inh: -11.5; Marburg entry inh: 3.6%[46.1 µM]; Lassa entry inh: -12.3%[46.1 µM]; Pf growth 96h: inconclusive; CHX counter: -5.0

What do the screens show for `CCOc1ccc(N=C2Sc3nc4ccc(C)cc4cc3CN2CCOC)cc1`?
Pf growth 48h: inconclusive; Shiga toxin inh: 33.6; Pf growth 96h: -12.3%; CHX counter: 2.3

How did COc1ccc(C2=NOC(C(=O)NCc3cccs3)C2)cc1OC (stereo unspecified) do in these assays?
Shiga toxin inh: -9.9; Marburg entry inh: inconclusive; Lassa entry inh: inconclusive; Pf growth 96h: -28.6%; CHX counter: -0.9

Results for COc1ccc(/C=N/NC(=O)c2cccc3ccccc23)c(OC)c1OC ?
Marburg entry inh: -14.5%[46.1 µM]; Lassa entry inh: inconclusive

How did COc1cccc(-n2nnc3c(=O)n(Cc4ccc(Cl)cc4)cnc32)c1 do in these assays?
Pf growth 48h: 29.0%; Shiga toxin inh: 5.3; Marburg entry inh: 2.5%; Lassa entry inh: inconclusive; Pf growth 96h: 9.5%; CHX counter: -5.2

What do the screens show for `O=C(COC(=O)c1ccc(S(=O)(=O)NCc2ccco2)cc1)NC1CCCCC1`?
Shiga toxin inh: -2.2; Marburg entry inh: -24.9%[46.1 µM]; Lassa entry inh: -13.4%; Pf growth 96h: 10.5%; CHX counter: 3.1

What do the screens show for `OCCNc1c2c(nc3ccccc13)CCCC2`?
Pf growth 48h: 54.3%; Shiga toxin inh: -9.8; Marburg entry inh: -20.3%[46.1 µM]; Lassa entry inh: 1.7%; Pf growth 96h: -6.2%; CHX counter: -3.2

How did COc1ccc(OC)c(NC(=O)CSc2nnc3ccc(-c4ccccn4)nn23)c1 do in these assays?
Pf growth 48h: 22.4%; Marburg entry inh: 11.3%; Lassa entry inh: 22.1%; Pf growth 96h: 0.0%

Results for Cc1ccc2c(nc3s/c(=C/c4cccs4)c(=O)n32)c1C ?
Pf growth 48h: 55.0%; Shiga toxin inh: 64.8; Marburg entry inh: inconclusive; Lassa entry inh: inconclusive; CHX counter: 30.1*

Results for Nc1ccc(C(=O)OCC(=O)N2c3ccccc3Sc3ccccc32)cc1[N+](=O)[O-] ?
Pf growth 48h: 1.3%; Shiga toxin inh: -9.1; Marburg entry inh: 20.6µM*; Lassa entry inh: 15.8µM*; Pf growth 96h: inconclusive; CHX counter: -4.9

What do the screens show for `COc1ccc(/C=C/c2ccccc2)cc1C1C2C=CCCC2(C)C(=O)N1Cc1ccccc1` (stereo unspecified)?
Shiga toxin inh: 114.9*; CHX counter: 48.9*

From PubChem BioAssay
